PubChem BioAssay (NCATS)
Results filed as inconclusive are left out. Calls of active or inactive are those of the source. Unless noted, calls come from the whole dose curve; as a rule, active = well fitted curve in the direction sought with a large enough effect; inconclusive = small, poorly fitted or top-dose-only effect, or another doubt; inactive = no such curve, though single readings can be large; an effect the other way counts as inactive or inconclusive.

Legend:
[1] = qHTS profiling of the MIPE4 collection as inhibitors of Plasmodium falciparum (3D7) proliferation (AID 743344; call rule not given here;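 note: scaled between DMSO vehicle wells and 0.29 µM artemisinin as full inhibition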); conditions: P. falciparum 3D7 in erythrocytes, SYBR Green DNA fluorescence, 72 h; at 28.5 µM unless noted
In short: (§1)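 Erythrocytes infected with P. falciparum (0.3% parasitemia, 2.5% hematocrit) incubated with compounds 72 h at 37 C, 5% CO2. Lysis with saponin/Triton buffer containing SYBR Green I, overnight at room temperature in the dark; DNA fluorescence (485/535 nm) normalised to 0.29 uM artemisinin and DMSO.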

[2] = qHTS profiling of the MIPE4 collection as inhibitors of Plasmodium falciparum (DD2) proliferation (AID 743345; call rule not given here); conditions: P. falciparum Dd2 in erythrocytes, SYBR Green DNA, 72 h; at 28.5 µM unless noted
In short: as §1

[3] = qHTS profiling of the MIPE4 collection as inhibitors of Plasmodium falciparum (DD2) proliferation (Rep 2) (AID 743346; call rule not given here); conditions: P. falciparum Dd2 in erythrocytes, SYBR Green DNA, 72 h; at 28.5 µM unless noted
In short: as §1

[4] = qHTS profiling of the MIPE4 collection as inhibitors of Plasmodium falciparum (HB3) proliferation (AID 743347; call rule not given here;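 note: plate controls were DMSO vehicle wells for no effect and artemisinin wells for full effect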); conditions: P. falciparum HB3 in erythrocytes, SYBR Green DNA, 72 h; at 28.5 µM unless noted
In short: as §1

[5] = High-throughput drug toxicity screening in the BPDCN cell line Cal-1 (AID 1224825; call rule not given here); conditions: Cal-1 BPDCN cell viability, qHTS; at 45.8 µM (top of the series) unless noted
In short: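 500 Cal-1 cells/well, RPMI + glutamine + 10% FBS (phenol red-free); cpd added by pin tool; 48 h, 37C, 5% CO2; CTG 15 min RT, lumi read. Normalised: DMSO 100%, bortezomib 9.2 uM 0%.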

[6] = qHTS assay for measurement of the activity of small molecule inhibitors on Zika virus induced Caspase-3 activity in human astrocytoma cells (AID 1224859); note: potency is the fitted concentration of half-maximal effect
In short: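 Inhibition of Zika-induced caspase-3/7 activity: SNB-19 cells, 1 h compound pretreatment, ZIKV 2 FFU/cell for 6 h at 37 C, Caspase-Glo luminescence read-out.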

[7] = qHTS Screen of the MIPE 4.0 Collection Against Ewings Sarcoma (RDES) (AID 1259252); note: nearly all actives have a fitted effect of over 35% in size; note: potency is the fitted concentration of half-maximal effect
In short: (§2)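 After a 4 h attachment period in RPMI/5% FBS, cells were pin-dosed with test compounds; DMSO served as negative and 9.2 uM bortezomib (final) as positive control. Luminescent CellTiter-Glo signal at 48 h defined viability.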

[8] = qHTS Screen of the MIPE 4.0 Collection Against Ewings Sarcoma (TC71) (AID 1259253); note: nearly all actives have a fitted effect of over 40% in size; note: potency is the fitted concentration of half-maximal effect
In short: as §2

[9] = qHTS Screen of the MIPE 4.0 Collection Against Ewings Sarcoma (EW8) (AID 1259255); note: nearly all actives have a fitted effect of over 35% in size; note: potency is the fitted concentration of half-maximal effect;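 for viability: 100% = DMSO-treated cells and 0% = medium-only wells without cells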
In short: as §2

[10] = qHTS Screen of the MIPE 4.0 Collection Against Ewings Sarcoma (TC32) (AID 1259256); note: nearly all actives have a fitted effect of over 45% in size; note: potency is the fitted concentration of half-maximal effect
In short: as §2

[11] = qHTS assay for measurement of the activity of small molecule inhibitors on Zika virus induced Caspase-3 activity in human iPSC derived neural progenitor cells (hNPCs) (AID 1224857); note: nearly all actives have a fitted effect of over 65% in size; note: potency is the fitted concentration of half-maximal effect
In short: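 After overnight (16–20 h) culture at 350 cells/well, hNPCs get compound, then ZIKV 2 FFU/cell one hour later. Six hours on, Caspase-Glo 3/7 is added and luminescence measured.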

[12] = P-glycoprotein substrates identified in KB-8-5-11 adenocarcinoma cell line, qHTS therapeutic library screen (AID 1346987); note: nearly all actives have a fitted effect of over 65% in size; note: potency is the fitted concentration of half-maximal effect
In short: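 KB-8-5-11, a colchicine-selected P-gp-overexpressing KB-3-1 subline, was grown without colchicine for the assay. Cells were seeded at 500 cells/well, dosed in concentration-response and incubated 72 h at 37 degree C, 5% CO2. Viability was read by CellTiter-Glo luminescence.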

[13] = P-glycoprotein substrates identified in KB-3-1 adenocarcinoma cell line, qHTS therapeutic library screen (AID 1346986); note: nearly all actives have a fitted effect of over 60% in size;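 note: potency is the fitted concentration of half-maximal effect; potency is for cytotoxicity meaning loss of cell viability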
In short: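 Cells seeded 500/well in DMEM/10% FCS; compounds pinned in dose-response; 72 h incubation; CellTiter-Glo added, 5 min, luminescence. KB-8-5-11 run ±tariquidar to test reversal of P-gp resistance.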

[14] = qHTS Assay for Identifying Gametocytocidal Compounds (AID 743244);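 note: % is set by controls: 0 for no effect and ±100 for the full control effect; actives lower the fluorescent signal which means gametocytes are killed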; conditions: P. falciparum 3D7 stage III-V gametocytes, alamarBlue, 72 h; max response: stronger effect = lower value
In short: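 Using 20,000 stage III–V 3D7 gametocytes per well, compounds were incubated 72 h under 37 °C/5% CO2. Viability was then assessed by 24 h alamarBlue reduction, measured fluorometrically at 525/598 nm.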

| SMILES | parasite growth, % of DMSO control [1] | parasite growth remaining, % of DMSO control (lower = more inhibition) [2] | parasite growth, % of control (lower = inhibition) [3] | growth, % of control [4] | viability (% of control) [5] | Potency [6] | Potency [7] | Potency [8] | Potency [9] | Potency [10] | Potency [11] | Potency [12] | Potency [13] | max response [14] |
| --- | --- | --- | --- | --- | --- | --- | --- | --- | --- | --- | --- | --- | --- | --- |
| COc1ccc(S(=O)(=O)Nc2cc(-c3c(O)ccc4ccccc34)c(O)c3ccccc23)cc1 | 29.2% | 94.7% | 23.7% | 49.9% | 3.97% | inactive | 16.6 µM (active) | 10.5 µM (active) | 4.18 µM (active) | 18.7 µM (active) | – | – | – | – |
| N=c1ccn2c(n1)O[C@H]1[C@@H](O)[C@@H](CO)O[C@H]12 | 82.9% | 119% | 83.2% | 73.8% | 11.2% | inactive | 0.332 µM (active) | 0.662 µM (active) | 1.05 µM (active) | 0.372 µM (active) | inactive | – | – | – |
| O=C(Nc1cc2cc[nH]c2cn1)c1ccccc1 | 76.5% | 88% | 39.2% | 75.4% | 8.25% | 5.26 µM (active) | 13.2 µM (active) | 13.2 µM (active) | 14.8 µM (active) | 13.2 µM (active) | 4.69 µM (active) | – | – | – |
| N#Cc1cc(NC(=O)Nc2nnc(-c3ccncc3)s2)ccc1-c1cn[nH]c1 | 45.1% | 101% | 74.6% | 41.3% | – | inactive | – | inactive | inactive | inactive | inactive | inactive | – | – |
| CC(=O)O[C@H]1C[C@@H]2CC[C@H]3[C@H]4C[C@H]([N+]5(C)CCCCC5)[C@@H](OC(C)=O)[C@@]4(C)CC[C@@H]3[C@@]2(C)C[C@H]1[N+]1(C)CCCCC1 | – | – | – | – | 120% | inactive | 1.32 µM (active) | – | 2.64 µM (active) | 2.35 µM (active) | inactive | inactive | inactive | – |
| Nc1ccn(C[C@@H](CO)OCP(=O)(O)O)c(=O)n1 | – | – | – | – | 98.1% [at 23.2 µM] | inactive | inactive | inactive | inactive | inactive | inactive | – | – | 0.0749% (inactive) |
| C#C[C@]1(O)CC[C@@H]2[C@@H]3CCc4cc(O)ccc4[C@H]3CC[C@@]21C | 75.9% | 90.7% | 54.7% | 89.8% | 11.2% | inactive | 18.7 µM (active) | 16.6 µM (active) | 20.9 µM (active) | 20.9 µM (active) | inactive | 11.8 µM (active) | – | – |
| NC(=O)c1cccc(-c2cccc(OC(=O)NC3CCCCC3)c2)c1 | – | – | – | 94.2% | 91.7% | inactive | inactive | inactive | inactive | inactive | inactive | inactive | – | – |
| CCOc1cc2ncc(C#N)c(Nc3ccc(OCc4ccccn4)c(Cl)c3)c2cc1NC(=O)C=CCN(C)C | 7.93% | 7.24% | 12.3% | 2.73% | 13.3% | inactive | 0.118 µM (active) | 2.35 µM (active) | 6.62 µM (active) | 2.96 µM (active) | – | – | – | – |
| C[C@@]12C(=O)OC(=O)[C@@]1(C)C1CCC2O1 | 12.4% | 14.9% | 13.5% | 7.05% | – | inactive | 2.64 µM (active) | 4.18 µM (active) | 2.64 µM (active) | 2.64 µM (active) | inactive | 5.26 µM (active) | – | – |
| CC(=O)O[C@]1(C(C)=O)CC[C@H]2[C@@H]3C=C(C)C4=CC(=O)CC[C@]4(C)[C@@H]3CC[C@@]21C | 23.2% | 73.4% | 18.8% | 10.6% | 3.38% | inactive | 3.32 µM (active) | 4.18 µM (active) | 7.43 µM (active) | 5.26 µM (active) | inactive | inactive | inactive | – |
| C[C@H]1C[C@H]2[C@@H]3CCC4=CC(=O)C=C[C@]4(C)[C@@H]3C(=O)C[C@]2(C)[C@@]1(O)C(=O)CO | 63% | 97.9% | 81.9% | 86.6% | 108% | inactive | inactive | – | inactive | inactive | inactive | inactive | – | – |
| C=C1C(=O)O[C@H]2[C@@H]1CCC(C)=CCC[C@@]1(C)O[C@@H]21 | 39.5% | 75.8% | 37.7% | 31.2% | 2.31% | inactive | 20.9 µM (active) | 10.5 µM (active) | 9.35 µM (active) | 9.35 µM (active) | inactive | 23.5 µM (active) | – | – |
| NC[C@H]1O[C@H](O[C@H]2[C@@H](O)[C@@H](O[C@H]3O[C@H](CO)[C@@H](O)[C@H](N)[C@@H]3O)[C@H](N)C[C@@H]2N)[C@H](N)C[C@H]1O | 97.7% | 92.9% | – | 88.3% | 123% | inactive | inactive | inactive | inactive | inactive | inactive | inactive | – | – |
| CS(=O)(=O)N1CCc2c(-c3cnc(N)nc3)nc(N3CCOCC3)nc21 | 5.02% | 9.76% | 6.07% | 2.07% | 33.9% | inactive | 0.105 µM (active) | 0.59 µM (active) | 1.32 µM (active) | 0.296 µM (active) | inactive | 1.3 µM (active) | 0.82 µM (active) | – |
| CC1(C)O[C@@H]2C[C@H]3[C@@H]4CCC5=CC(=O)C=C[C@]5(C)[C@@H]4[C@@H](O)C[C@]3(C)[C@]2(C(=O)CO)O1 | 7.1% | 49.3% | 7.43% | 5.96% | 46.1% | inactive | inactive | inactive | inactive | inactive | inactive | inactive | inactive | – |
